# Source: the supplement of paper PMC6897291
# What was measured:
# U-2932 [1] = assay: growth inhibition by drug alone (1 - RLU/untreated control) (fraction); higher = stronger inhibition; conditions: 177Lu-lilotomab satetraxetan 0 ug/ml
# Outline: (§1)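 Plates pre-printed with the Selleck Cambridge Cancer Compound library at 10/100 nM (RIVA) or 10/1,000 nM (U-2932) received 3,000 cells/well. These cells had been washed after 18 h untreated or with a radiolabelled anti-CD37 antibody conjugate (~600 MBq/mg; 0.5 µg/ml RIVA, 1 µg/ml U-2932). Growth inhibition was obtained from RealTime-Glo luminescence in relation to untreated no-drug wells. Each daily read from day 3, taken after 1 h at 37°C, was converted as 1 − RLU/mean of 48 such wells per plate.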
# RIVA [2] = assay: as above; conditions: 177Lu-lilotomab satetraxetan 0 ug/ml
# Outline: as §1
# U-2932 [3] = assay: growth inhibition by drug plus 177Lu-lilotomab satetraxetan (1 - RLU/untreated control) (fraction); higher = stronger inhibition; conditions: 177Lu-lilotomab satetraxetan 1 ug/ml
# Outline: as §1
# RIVA [4] = assay: as above; conditions: 177Lu-lilotomab satetraxetan 0.5 ug/ml
# Outline: as §1
SMILES,"growth inhibition by drug alone (U-2932 [1]; 10 nM, time (day): 3)","growth inhibition by drug alone (U-2932 [1]; 10 nM, time (day): 4)","growth inhibition by drug alone (U-2932 [1]; 10 nM, time (day): 5)","growth inhibition by drug alone (U-2932 [1]; 10 nM, time (day): 6)","growth inhibition by drug alone (U-2932 [1]; 1000 nM, time (day): 3)","growth inhibition by drug alone (U-2932 [1]; 1000 nM, time (day): 4)","growth inhibition by drug alone (U-2932 [1]; 1000 nM, time (day): 5)","growth inhibition by drug alone (U-2932 [1]; 1000 nM, time (day): 6)","growth inhibition by drug alone (RIVA [2]; 10 nM, time (day): 3)","growth inhibition by drug alone (RIVA [2]; 10 nM, time (day): 4)","growth inhibition by drug alone (RIVA [2]; 10 nM, time (day): 5)","growth inhibition by drug alone (RIVA [2]; 10 nM, time (day): 6)","growth inhibition by drug alone (RIVA [2]; 100 nM, time (day): 3)","growth inhibition by drug alone (RIVA [2]; 100 nM, time (day): 4)","growth inhibition by drug alone (RIVA [2]; 100 nM, time (day): 5)","growth inhibition by drug alone (RIVA [2]; 100 nM, time (day): 6)","growth inhibition by drug plus 177Lu-lilotomab satetraxetan (U-2932 [3]; 10 nM, time (day): 3)","growth inhibition by drug plus 177Lu-lilotomab satetraxetan (U-2932 [3]; 10 nM, time (day): 4)","growth inhibition by drug plus 177Lu-lilotomab satetraxetan (U-2932 [3]; 10 nM, time (day): 5)","growth inhibition by drug plus 177Lu-lilotomab satetraxetan (U-2932 [3]; 10 nM, time (day): 6)","growth inhibition by drug plus 177Lu-lilotomab satetraxetan (U-2932 [3]; 1000 nM, time (day): 3)","growth inhibition by drug plus 177Lu-lilotomab satetraxetan (U-2932 [3]; 1000 nM, time (day): 4)","growth inhibition by drug plus 177Lu-lilotomab satetraxetan (U-2932 [3]; 1000 nM, time (day): 5)","growth inhibition by drug plus 177Lu-lilotomab satetraxetan (U-2932 [3]; 1000 nM, time (day): 6)","growth inhibition by drug plus 177Lu-lilotomab satetraxetan (RIVA [4]; 10 nM, time (day): 3)","growth inhibition by drug plus 177Lu-lilotomab satetraxetan (RIVA [4]; 10 nM, time (day): 4)","growth inhibition by drug plus 177Lu-lilotomab satetraxetan (RIVA [4]; 10 nM, time (day): 5)","growth inhibition by drug plus 177Lu-lilotomab satetraxetan (RIVA [4]; 10 nM, time (day): 6)","growth inhibition by drug plus 177Lu-lilotomab satetraxetan (RIVA [4]; 100 nM, time (day): 3)","growth inhibition by drug plus 177Lu-lilotomab satetraxetan (RIVA [4]; 100 nM, time (day): 4)","growth inhibition by drug plus 177Lu-lilotomab satetraxetan (RIVA [4]; 100 nM, time (day): 5)","growth inhibition by drug plus 177Lu-lilotomab satetraxetan (RIVA [4]; 100 nM, time (day): 6)"
C[C@@H](Oc1cc(-n2cnc3ccc(CN4CCN(C)CC4)cc32)sc1C(N)=O)c1ccccc1C(F)(F)F,0.444,0.458,0.438,0.516,0.94,0.961,0.973,0.981,0.364,0.265,0.248,0.223,0.944,0.961,0.967,0.969,0.423,0.489,0.536,0.644,0.926,0.959,0.975,0.982,0.759,0.799,0.824,0.853,0.943,0.964,0.974,0.981
CC(C)(C#N)c1cc(Cn2cncn2)cc(C(C)(C)C#N)c1 [Anastrozole],0.105,0.0583,0.0212,-0.021,0.0109,0.046,-0.0146,-0.259,0.0128,-0.01,-0.0521,-0.213,-0.0495,-0.0262,-0.0644,-0.17,0.0156,0.039,0.0695,0.0754,-0.103,0.0124,-0.0136,-0.0141,0.481,0.583,0.593,0.583,0.423,0.506,0.523,0.499
C[C@]12CCC(=O)C=C1CC[C@@H]1[C@@H]2[C@@H](O)C[C@@]2(C)[C@H]1CC[C@]2(O)C(=O)CO [Hydrocortisone (Cortisol)],0.112,0.0854,0.0156,-0.0358,0.303,0.304,0.221,0.167,-0.0911,-0.0297,-0.194,-0.593,-0.515,-0.297,-0.373,-0.697,0.0227,0.0897,0.119,0.139,0.281,0.288,0.293,0.362,0.519,0.578,0.597,0.608,0.101,0.303,0.317,0.347
C[C@@H]1CN(CC(=O)Nc2ccc3c(c2)Cc2cccc(-c4cc(=O)cc(N5CCOCC5)o4)c2S3)C[C@H](C)O1,0.00343,-0.0228,-0.128,-0.257,-0.073,-0.0366,-0.0776,-0.17,-0.0136,-0.0829,-0.153,-0.417,-0.282,-0.285,-0.284,-0.465,-0.0592,-0.0257,-0.0361,-0.0183,-0.0688,0.0229,0.0334,0.0421,0.275,0.441,0.452,0.479,0.232,0.357,0.37,0.373
CC[C@H](Nc1ncnc2[nH]cnc12)c1nc2cccc(F)c2c(=O)n1-c1ccccc1,-0.00827,-0.000402,-0.0211,0.0544,0.567,0.374,0.289,0.263,-0.102,-0.203,-0.182,-0.255,0.424,0.204,0.175,0.0639,-0.0906,-0.0707,-0.0592,0.0112,0.507,0.287,0.217,0.234,0.367,0.448,0.484,0.5,0.575,0.541,0.554,0.546
Cc1cccc(-c2[nH]c(C(C)(C)C)nc2-c2ccc3nccnc3c2)n1,0.121,0.0591,-0.0391,-0.0718,0.0282,0.0616,0.0184,-0.0529,-0.0404,-0.00935,-0.0953,-0.422,-0.418,-0.28,-0.32,-0.559,0.0382,0.108,0.172,0.201,0.0486,0.0781,0.126,0.19,0.595,0.633,0.644,0.65,0.316,0.428,0.434,0.447
CN(C)c1nc(N(C)C)nc(N(C)C)n1 [Altretamine (Hexalen)],-0.0883,-0.0905,-0.0583,-0.058,-0.122,-0.0758,-0.114,0.0216,-0.25,-0.257,-0.29,-0.318,-0.545,-0.424,-0.488,-0.694,-0.146,-0.0735,-0.0141,-0.0604,-0.101,-0.0503,0.00142,0.121,0.349,0.469,0.481,0.485,0.239,0.318,0.312,0.332
COc1cc(Nc2c(C#N)cnc3cc(OCCCN4CCN(C)CC4)c(OC)cc23)c(Cl)cc1Cl [Bosutinib (SKI-606)],0.086,0.0525,-0.0862,-0.0345,0.264,0.239,0.19,0.239,-0.0137,-0.0501,-0.131,-0.404,-0.377,-0.355,-0.406,-0.598,0.0416,0.085,0.124,0.135,0.333,0.281,0.33,0.431,0.588,0.626,0.647,0.638,0.263,0.36,,
